According to ChEMBL document CHEMBL1961873, “Compounds: GSK PKIS; Assays: Nanosyn kinase panel” (2012):

Columns and labels:
[1] = biological target: Ribosomal protein S6 kinase alpha-3 (Homo sapiens) (UniProt P51812); settings: at 0.1 µM
[2] = biological target: Ribosomal protein S6 kinase alpha-3 (Homo sapiens) (UniProt P51812); settings: at 1 µM
[3] = biological target: Ribosomal protein S6 kinase alpha-2 (Homo sapiens) (UniProt Q15349); settings: at 0.1 µM
[4] = biological target: Ribosomal protein S6 kinase alpha-2 (Homo sapiens) (UniProt Q15349); settings: at 1 µM
[5] = biological target: Ribosomal protein S6 kinase alpha-6 (Homo sapiens) (UniProt Q9UK32); settings: at 0.1 µM
[6] = biological target: Ribosomal protein S6 kinase alpha-6 (Homo sapiens) (UniProt Q9UK32); settings: at 1 µM
[7] = biological target: Serine/threonine-protein kinase Sgk1 (Homo sapiens) (UniProt O00141); settings: at 0.1 µM
[8] = biological target: Serine/threonine-protein kinase Sgk1 (Homo sapiens) (UniProt O00141); settings: at 1 µM
[9] = biological target: Serine/threonine-protein kinase Sgk2 (Homo sapiens) (UniProt Q9HBY8); settings: at 0.1 µM
[10] = biological target: Serine/threonine-protein kinase Sgk2 (Homo sapiens) (UniProt Q9HBY8); settings: at 1 µM
[11] = biological target: Serine/threonine-protein kinase Sgk3 (Homo sapiens) (UniProt Q96BR1); settings: at 0.1 µM
[12] = biological target: Serine/threonine-protein kinase Sgk3 (Homo sapiens) (UniProt Q96BR1); settings: at 1 µM
[13] = biological target: 5'-AMP-activated protein kinase catalytic subunit alpha-1 (Homo sapiens) (UniProt Q13131); settings: at 0.1 µM
[14] = biological target: 5'-AMP-activated protein kinase catalytic subunit alpha-1 (Homo sapiens) (UniProt Q13131); settings: at 1 µM
[15] = biological target: 5'-AMP-activated protein kinase catalytic subunit alpha-2 (Homo sapiens) (UniProt P54646); settings: at 0.1 µM
Chain of 5'-AMP-activated protein kinase catalytic subunit alpha-2 (Homo sapiens) (P54646 whole entry, looked up): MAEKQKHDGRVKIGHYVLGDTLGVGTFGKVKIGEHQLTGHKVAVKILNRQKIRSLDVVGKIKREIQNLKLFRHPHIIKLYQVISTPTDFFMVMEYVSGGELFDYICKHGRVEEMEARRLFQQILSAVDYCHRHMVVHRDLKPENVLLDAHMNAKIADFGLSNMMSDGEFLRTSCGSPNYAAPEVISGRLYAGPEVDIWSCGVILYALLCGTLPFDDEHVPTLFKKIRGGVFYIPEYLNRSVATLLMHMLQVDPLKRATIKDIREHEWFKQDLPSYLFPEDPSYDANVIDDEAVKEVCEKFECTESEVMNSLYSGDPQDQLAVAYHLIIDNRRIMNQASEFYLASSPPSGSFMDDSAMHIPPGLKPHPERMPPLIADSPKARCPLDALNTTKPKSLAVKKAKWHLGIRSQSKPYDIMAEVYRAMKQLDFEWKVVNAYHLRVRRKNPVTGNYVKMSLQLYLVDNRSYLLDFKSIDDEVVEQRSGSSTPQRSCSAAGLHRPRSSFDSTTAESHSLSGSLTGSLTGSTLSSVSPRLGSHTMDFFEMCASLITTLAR

[16] = biological target: 5'-AMP-activated protein kinase catalytic subunit alpha-2 (Homo sapiens) (UniProt P54646); settings: at 1 µM
[17] = biological target: NUAK family SNF1-like kinase 1 (Homo sapiens) (UniProt O60285); settings: at 0.1 µM
Chain of NUAK family SNF1-like kinase 1 (Homo sapiens) (O60285 whole entry): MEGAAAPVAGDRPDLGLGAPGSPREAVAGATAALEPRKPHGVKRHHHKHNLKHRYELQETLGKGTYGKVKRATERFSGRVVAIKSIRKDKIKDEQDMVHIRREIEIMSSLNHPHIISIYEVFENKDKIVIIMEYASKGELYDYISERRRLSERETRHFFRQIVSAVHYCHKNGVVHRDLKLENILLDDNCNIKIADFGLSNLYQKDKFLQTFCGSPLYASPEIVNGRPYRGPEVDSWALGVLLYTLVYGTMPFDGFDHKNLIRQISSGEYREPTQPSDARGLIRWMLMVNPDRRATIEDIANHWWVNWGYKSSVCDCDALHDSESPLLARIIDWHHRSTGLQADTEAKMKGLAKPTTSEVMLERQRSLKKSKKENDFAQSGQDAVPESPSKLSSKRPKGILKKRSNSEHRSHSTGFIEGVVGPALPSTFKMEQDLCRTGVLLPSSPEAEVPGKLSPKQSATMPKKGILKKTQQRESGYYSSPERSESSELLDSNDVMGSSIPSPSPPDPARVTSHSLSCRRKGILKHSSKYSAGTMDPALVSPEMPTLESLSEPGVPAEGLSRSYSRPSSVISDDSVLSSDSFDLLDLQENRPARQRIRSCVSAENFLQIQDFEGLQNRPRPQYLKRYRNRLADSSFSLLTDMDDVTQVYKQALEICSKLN

[18] = biological target: NUAK family SNF1-like kinase 1 (Homo sapiens) (UniProt O60285); settings: at 1 µM
[19] = biological target: Serine/threonine-protein kinase BRSK1 (Homo sapiens) (UniProt Q8TDC3); settings: at 0.1 µM
Chain of Serine/threonine-protein kinase BRSK1 (Homo sapiens) (Q8TDC3 whole entry): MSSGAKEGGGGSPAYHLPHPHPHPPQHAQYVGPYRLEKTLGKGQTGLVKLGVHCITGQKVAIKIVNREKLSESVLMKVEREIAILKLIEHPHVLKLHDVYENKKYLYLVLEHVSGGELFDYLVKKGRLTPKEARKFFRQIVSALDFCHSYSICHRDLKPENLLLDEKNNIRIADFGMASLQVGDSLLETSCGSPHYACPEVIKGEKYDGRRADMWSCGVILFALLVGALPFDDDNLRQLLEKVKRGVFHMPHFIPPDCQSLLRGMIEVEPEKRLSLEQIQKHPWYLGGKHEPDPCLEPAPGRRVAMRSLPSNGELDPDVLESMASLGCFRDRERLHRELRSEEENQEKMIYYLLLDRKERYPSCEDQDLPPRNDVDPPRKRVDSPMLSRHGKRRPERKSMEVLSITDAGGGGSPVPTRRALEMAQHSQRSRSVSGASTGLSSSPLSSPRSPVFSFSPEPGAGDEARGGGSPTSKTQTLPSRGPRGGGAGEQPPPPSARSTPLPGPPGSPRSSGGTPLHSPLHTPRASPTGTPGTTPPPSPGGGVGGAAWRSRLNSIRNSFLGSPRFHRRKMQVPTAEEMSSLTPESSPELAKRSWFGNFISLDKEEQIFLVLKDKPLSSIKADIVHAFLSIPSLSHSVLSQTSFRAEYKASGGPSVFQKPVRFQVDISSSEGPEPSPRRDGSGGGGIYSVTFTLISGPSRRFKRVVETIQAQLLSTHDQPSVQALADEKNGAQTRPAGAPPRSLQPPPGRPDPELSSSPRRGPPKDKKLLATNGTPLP

[20] = biological target: Serine/threonine-protein kinase BRSK1 (Homo sapiens) (UniProt Q8TDC3); settings: at 1 µM
[21] = biological target: Serine/threonine-protein kinase BRSK2 (Homo sapiens) (UniProt Q8IWQ3); settings: at 0.1 µM
Chain of Serine/threonine-protein kinase BRSK2 (Homo sapiens) (Q8IWQ3 whole entry): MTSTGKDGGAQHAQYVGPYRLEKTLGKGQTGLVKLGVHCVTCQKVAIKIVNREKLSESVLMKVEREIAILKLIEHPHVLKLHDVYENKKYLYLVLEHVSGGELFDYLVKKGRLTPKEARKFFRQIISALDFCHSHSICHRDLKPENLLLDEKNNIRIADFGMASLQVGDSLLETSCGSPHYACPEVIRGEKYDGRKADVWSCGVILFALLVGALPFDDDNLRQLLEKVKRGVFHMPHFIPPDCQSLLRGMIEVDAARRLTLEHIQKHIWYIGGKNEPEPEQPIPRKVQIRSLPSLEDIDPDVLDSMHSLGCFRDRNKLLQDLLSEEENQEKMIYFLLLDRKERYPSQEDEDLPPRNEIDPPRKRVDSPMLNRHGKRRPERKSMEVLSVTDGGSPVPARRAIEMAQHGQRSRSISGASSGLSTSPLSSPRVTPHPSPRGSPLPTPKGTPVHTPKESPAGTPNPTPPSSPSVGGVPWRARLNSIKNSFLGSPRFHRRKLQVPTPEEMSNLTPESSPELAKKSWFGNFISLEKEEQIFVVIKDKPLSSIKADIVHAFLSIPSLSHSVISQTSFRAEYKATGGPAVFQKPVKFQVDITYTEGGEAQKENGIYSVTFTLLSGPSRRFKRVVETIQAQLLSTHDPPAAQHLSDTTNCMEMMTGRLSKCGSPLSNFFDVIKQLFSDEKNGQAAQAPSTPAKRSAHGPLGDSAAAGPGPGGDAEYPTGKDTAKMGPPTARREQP

[22] = biological target: Serine/threonine-protein kinase BRSK2 (Homo sapiens) (UniProt Q8IWQ3); settings: at 1 µM
[23] = biological target: Calcium/calmodulin-dependent protein kinase type 1D (Homo sapiens) (UniProt Q8IU85); settings: at 0.1 µM
[24] = biological target: Calcium/calmodulin-dependent protein kinase type 1D (Homo sapiens) (UniProt Q8IU85); settings: at 1 µM
[25] = biological target: Calcium/calmodulin-dependent protein kinase type II subunit alpha (Homo sapiens) (UniProt Q9UQM7); settings: at 0.1 µM
Chain of Calcium/calmodulin-dependent protein kinase type II subunit alpha (Homo sapiens) (Q9UQM7 whole entry): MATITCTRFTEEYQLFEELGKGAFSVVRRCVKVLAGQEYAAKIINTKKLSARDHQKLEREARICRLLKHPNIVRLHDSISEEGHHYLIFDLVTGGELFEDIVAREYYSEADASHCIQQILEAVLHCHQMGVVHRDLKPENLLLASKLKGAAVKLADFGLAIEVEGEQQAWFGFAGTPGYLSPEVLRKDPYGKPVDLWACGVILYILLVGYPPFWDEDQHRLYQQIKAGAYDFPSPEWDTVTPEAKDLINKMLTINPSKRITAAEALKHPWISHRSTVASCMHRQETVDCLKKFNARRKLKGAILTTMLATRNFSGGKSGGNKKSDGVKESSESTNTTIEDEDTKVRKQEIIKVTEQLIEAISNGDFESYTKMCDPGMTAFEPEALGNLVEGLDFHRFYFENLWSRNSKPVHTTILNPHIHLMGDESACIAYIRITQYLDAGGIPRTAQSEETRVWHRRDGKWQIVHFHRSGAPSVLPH

[26] = biological target: Calcium/calmodulin-dependent protein kinase type II subunit alpha (Homo sapiens) (UniProt Q9UQM7); settings: at 1 µM
[27] = biological target: Calcium/calmodulin-dependent protein kinase type II subunit delta (Homo sapiens) (UniProt Q13557); settings: at 0.1 µM
[28] = biological target: Calcium/calmodulin-dependent protein kinase type II subunit delta (Homo sapiens) (UniProt Q13557); settings: at 1 µM
[29] = biological target: Calcium/calmodulin-dependent protein kinase type IV (Homo sapiens) (UniProt Q16566); settings: at 0.1 µM
[30] = biological target: Calcium/calmodulin-dependent protein kinase type IV (Homo sapiens) (UniProt Q16566); settings: at 1 µM
[31] = biological target: Serine/threonine-protein kinase Chk1 (Homo sapiens) (UniProt O14757); settings: at 0.1 µM
[32] = biological target: Serine/threonine-protein kinase Chk1 (Homo sapiens) (UniProt O14757); settings: at 1 µM
[33] = biological target: Serine/threonine-protein kinase Chk2 (Homo sapiens) (UniProt O96017); settings: at 0.1 µM
Chain of Serine/threonine-protein kinase Chk2 (Homo sapiens) (O96017 whole entry): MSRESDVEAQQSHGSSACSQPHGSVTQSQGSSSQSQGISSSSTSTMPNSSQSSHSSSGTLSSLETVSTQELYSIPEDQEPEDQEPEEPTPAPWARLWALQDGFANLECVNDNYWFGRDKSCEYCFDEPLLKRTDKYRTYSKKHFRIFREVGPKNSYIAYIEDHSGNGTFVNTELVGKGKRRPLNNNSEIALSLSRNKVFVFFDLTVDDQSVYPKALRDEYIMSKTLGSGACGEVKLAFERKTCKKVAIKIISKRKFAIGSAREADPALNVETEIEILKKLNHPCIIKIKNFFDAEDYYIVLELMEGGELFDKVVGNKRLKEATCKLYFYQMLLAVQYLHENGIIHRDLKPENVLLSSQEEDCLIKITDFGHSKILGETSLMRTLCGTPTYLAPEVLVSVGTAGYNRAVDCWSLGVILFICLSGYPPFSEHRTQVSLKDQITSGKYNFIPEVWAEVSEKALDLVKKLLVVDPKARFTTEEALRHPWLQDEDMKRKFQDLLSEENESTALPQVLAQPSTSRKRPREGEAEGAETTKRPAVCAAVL

[34] = biological target: Serine/threonine-protein kinase Chk2 (Homo sapiens) (UniProt O96017); settings: at 1 µM
[35] = biological target: Death-associated protein kinase 1 (Homo sapiens) (UniProt P53355); settings: at 0.1 µM
[36] = biological target: Death-associated protein kinase 1 (Homo sapiens) (UniProt P53355); settings: at 1 µM
[37] = biological target: Serine/threonine-protein kinase DCLK2 (Homo sapiens) (UniProt Q8N568); settings: at 0.1 µM
[38] = biological target: Serine/threonine-protein kinase DCLK2 (Homo sapiens) (UniProt Q8N568); settings: at 1 µM
[39] = biological target: MAP kinase-activated protein kinase 2 (Homo sapiens) (UniProt P49137); settings: at 0.1 µM
[40] = biological target: MAP kinase-activated protein kinase 2 (Homo sapiens) (UniProt P49137); settings: at 1 µM
[41] = biological target: MAP kinase-activated protein kinase 3 (Homo sapiens) (UniProt Q16644); settings: at 0.1 µM
[42] = biological target: MAP kinase-activated protein kinase 3 (Homo sapiens) (UniProt Q16644); settings: at 1 µM
[43] = biological target: Serine/threonine-protein kinase MARK1 (Homo sapiens) (UniProt Q9P0L2); settings: at 0.1 µM
[44] = biological target: Serine/threonine-protein kinase MARK1 (Homo sapiens) (UniProt Q9P0L2); settings: at 1 µM
[45] = biological target: MAP/microtubule affinity-regulating kinase 3 (Homo sapiens) (UniProt P27448); settings: at 0.1 µM
[46] = biological target: MAP/microtubule affinity-regulating kinase 3 (Homo sapiens) (UniProt P27448); settings: at 1 µM
[47] = biological target: MAP/microtubule affinity-regulating kinase 4 (Homo sapiens) (UniProt Q96L34); settings: at 0.1 µM
Chain of MAP/microtubule affinity-regulating kinase 4 (Homo sapiens) (Q96L34 whole entry): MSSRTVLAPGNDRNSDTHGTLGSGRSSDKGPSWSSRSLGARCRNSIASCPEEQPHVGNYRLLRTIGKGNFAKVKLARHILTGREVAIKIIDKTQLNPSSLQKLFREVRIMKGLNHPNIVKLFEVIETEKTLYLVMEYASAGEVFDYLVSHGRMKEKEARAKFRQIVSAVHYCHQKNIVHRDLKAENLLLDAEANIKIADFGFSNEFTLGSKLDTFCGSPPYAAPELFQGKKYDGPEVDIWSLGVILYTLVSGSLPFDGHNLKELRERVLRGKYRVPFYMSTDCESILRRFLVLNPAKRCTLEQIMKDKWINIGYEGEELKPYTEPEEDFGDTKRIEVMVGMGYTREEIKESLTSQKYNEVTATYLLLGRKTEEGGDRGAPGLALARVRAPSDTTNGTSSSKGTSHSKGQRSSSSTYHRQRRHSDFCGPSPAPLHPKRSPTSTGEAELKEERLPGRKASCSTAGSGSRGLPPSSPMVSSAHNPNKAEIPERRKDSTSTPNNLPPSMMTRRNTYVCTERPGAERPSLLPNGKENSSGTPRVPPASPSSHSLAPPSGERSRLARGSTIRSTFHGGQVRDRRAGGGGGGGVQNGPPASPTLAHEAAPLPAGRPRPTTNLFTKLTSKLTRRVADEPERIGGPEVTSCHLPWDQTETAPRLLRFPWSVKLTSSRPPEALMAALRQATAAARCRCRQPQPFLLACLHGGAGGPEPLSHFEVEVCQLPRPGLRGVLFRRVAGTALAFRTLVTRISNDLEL

[48] = biological target: MAP/microtubule affinity-regulating kinase 4 (Homo sapiens) (UniProt Q96L34); settings: at 1 µM
[49] = biological target: Maternal embryonic leucine zipper kinase (Homo sapiens) (UniProt Q14680); settings: at 0.1 µM
[50] = biological target: Maternal embryonic leucine zipper kinase (Homo sapiens) (UniProt Q14680); settings: at 1 µM
[51] = biological target: MAP kinase-interacting serine/threonine-protein kinase 1 (Homo sapiens) (UniProt Q9BUB5); settings: at 0.1 µM
[52] = biological target: MAP kinase-interacting serine/threonine-protein kinase 1 (Homo sapiens) (UniProt Q9BUB5); settings: at 1 µM
[53] = biological target: MAP kinase-interacting serine/threonine-protein kinase 2 (Homo sapiens) (UniProt Q9HBH9); settings: at 0.1 µM
Chain of MAP kinase-interacting serine/threonine-protein kinase 2 (Homo sapiens) (Q9HBH9 whole entry, looked up): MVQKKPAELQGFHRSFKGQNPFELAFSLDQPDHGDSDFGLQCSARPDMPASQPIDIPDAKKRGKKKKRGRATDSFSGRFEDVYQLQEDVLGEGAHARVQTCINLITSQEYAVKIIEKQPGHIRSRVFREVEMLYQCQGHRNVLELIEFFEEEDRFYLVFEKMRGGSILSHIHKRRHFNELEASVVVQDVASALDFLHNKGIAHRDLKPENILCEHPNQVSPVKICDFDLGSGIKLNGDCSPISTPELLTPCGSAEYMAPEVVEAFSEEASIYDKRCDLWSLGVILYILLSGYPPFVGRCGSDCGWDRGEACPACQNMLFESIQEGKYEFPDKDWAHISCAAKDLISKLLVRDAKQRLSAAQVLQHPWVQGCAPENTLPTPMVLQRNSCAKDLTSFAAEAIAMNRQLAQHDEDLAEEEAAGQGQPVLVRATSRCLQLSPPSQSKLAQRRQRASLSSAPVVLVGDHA

[54] = biological target: MAP kinase-interacting serine/threonine-protein kinase 2 (Homo sapiens) (UniProt Q9HBH9); settings: at 1 µM
[55] = biological target: Serine/threonine-protein kinase MARK2 (Homo sapiens) (UniProt Q7KZI7); settings: at 0.1 µM
[56] = biological target: Serine/threonine-protein kinase MARK2 (Homo sapiens) (UniProt Q7KZI7); settings: at 1 µM

CNC(=O)Oc1cc(C)c(/C=C/c2cncc(C(=O)NC)c2)c(C)c1
inhibition [1]: 1.05% | inhibition [2]: 3.39% | inhibition [3]: 1.4% | inhibition [4]: 3.44% | inhibition [5]: 1.15% | inhibition [6]: 2.66% | inhibition [7]: 3.01% | inhibition [8]: 0.19% | inhibition [9]: 1.73% | inhibition [10]: 0.22% | inhibition [11]: 1.34% | inhibition [12]: 0.65% | inhibition [13]: 2.14% | inhibition [14]: 0.11% | inhibition [15]: -0.38% | inhibition [16]: 2.44% | inhibition [17]: -1.06% | inhibition [18]: 4.07% | inhibition [19]: 2.89% | inhibition [20]: 12% | inhibition [21]: 1.79% | inhibition [22]: 7.68% | inhibition [23]: 0.95% | inhibition [24]: 2.36% | inhibition [25]: 3.17% | inhibition [26]: 4.72% | inhibition [27]: 4.03% | inhibition [28]: 5.12% | inhibition [29]: 1.23% | inhibition [30]: 0.1% | inhibition [31]: -2.68% | inhibition [32]: -3.25% | inhibition [33]: -3.08% | inhibition [34]: 0.64% | inhibition [35]: -4.67% | inhibition [36]: -3.09% | inhibition [37]: 1.08% | inhibition [38]: -1.11% | inhibition [39]: -2.03% | inhibition [40]: -2.01% | inhibition [41]: -3.36% | inhibition [42]: -4.16% | inhibition [43]: 1.32% | inhibition [44]: 0.49% | inhibition [45]: 3.32% | inhibition [46]: 5.19% | inhibition [47]: 0.21% | inhibition [48]: 0.46% | inhibition [49]: 1.41% | inhibition [50]: 3.48% | inhibition [51]: 5.31% | inhibition [52]: 30.7% | inhibition [53]: 3.17% | inhibition [54]: 25.1% | inhibition [55]: -0.87% | inhibition [56]: 0.31%
